Assay results reported in PubChem BioAssay (Tox21).
Activity calls are given as the source filed them. Calls follow the shape of the dose curve; as a rule, active = well fitted curve in the direction sought with a large enough effect in the repeat runs; inconclusive = weak or mixed curves; inactive = flat fitted curve, though single readings scatter.

test: qHTS assay to test for compound auto fluorescence at 535 nm (green) in HepG2 cells (AID 720675); settings: green autofluorescence 485/535 nm, 1 h; series mostly up to 91.3 µM; fluorescence, % of fluorescein control: at the top concentration
From the text: National Center for Advancing Translational Sciences [NCATS]
NIH Chemical Genomics Center [NCGC]
U.S. Environmental Protection Agency [EPA]
National Institutes of Environmental Health Sciences [NIEHS]
National Toxicology Program [NTP]
U.S. Food and Drug Administration [FDA]
Compound auto fluorescence often interferes with screening of the compound library against various biological targets and signaling pathways. Some of these compounds may have fluorophoric properties. Such properties may interfere with the assay outputs resulting in false positives and/or negatives. To decrease such complications and ensure the compound activities are relevant in terms of biological response, the Tox21 10K compound library was screened for auto fluorescence.
From the fluorophores used as reporter signals in our screening assays, the auto fluorescence equivalencies of compounds against three fluorophores have been evaluated: Triamterene, Fluorescein and Rose Bengal sodium for blue, green and red fluorescence, respectively. The fluorescence intensities were measured using Excitation/Emission wavelengths at 405/460nm, 485/535nm and 540/590nm for blue, green and red labels, respectively. This assay includes the green fluorescence data.
Tox21 Assay Protocol Summary:
2,000 HepG2 cells in 5 uL of culture medium (MEM containing 10% FBS) per well were dispensed into black wall/clear bottom 1536-well plates using a Multidrop Combi Dispenser (ThermoFisher Scientific, Waltham, MA). The assay plates were incubated overnight at 37 C to allow cell attachment to the well bottom, followed by the transfer of 23 nL compound or DMSO vehicle by a pintool work station (Kalypsys , San Diego, CA). After the assay plates were incubated for 1 hr at 37 C and 5% CO2, fluorescence intensities in the assay plates were measured by an Envision (PerkinElmer, Shelton, CT) plate reader using three labels for measuring blue, green and red fluorescence at […] 460, 535 and 590 nm respectively.
% is scaled to controls: 0 for no effect and ±100 for the full control effect.

SMILES	fluorescence, % of fluorescein control
Clc1cccc(C(c2ccc3nc[nH]c3c2)n2ccnc2)c1 (stereo not given)	0.017% [at 46 µM] (inactive)
CC(C)C/C=C(\C=O)c1ccccc1	0.0066% (inactive)
O=C(O)CNc1ccccc1	0.0636% (inactive)
O=C1CCCN1CCO	0.0201% (inactive)
Cc1nc2sccn2c(=O)c1CCN1CCC(=C(c2ccc(F)cc2)c2ccc(F)cc2)CC1	0.0978% [at 46 µM] (inactive)
CC(C)=CCC[C@H](C)CCO	-0.0656% (inactive)
CCOc1ccc(NC(C)=O)cc1N	0.0869% [at 95.7 µM] (inactive)
N#C[C@@H]1CC(F)(F)CN1C(=O)CNC1CC2CCC(C1)N2c1ncccn1 (stereo not given in full)	0.386% (inactive)
O=C(O)c1cccc(C(=O)O)c1C(=O)O	-0.152% (inactive)
CCN(CCCCOC(=O)c1ccc(OC)c(OC)c1)C(C)Cc1ccc(OC)cc1 (stereo not given)	0.0889% [at 18.6 µM] (inactive)
c1ccc(-c2ccc(-c3ccccc3)cc2)cc1	-0.0708% [at 18.6 µM] (inactive)
CC(C)Cc1nccs1	0.0045% [at 95.7 µM] (inactive)
CCCCCCOC(=O)c1ccccc1	-0.124% (inactive)
CCOc1cc(OCC)c(C(C)=O)cc1OCC	0.0136% (inactive)
C=CC(C)(O)CC/C=C(/C)CCC=C(C)C (stereo not given)	-0.0099% (inactive)
Cc1c(-c2cccnc2)c2ccccc2n1CCCCC(=O)O	0.129% (inactive)
C[C@@H](O)[C@H]1C(=O)N2C(C(=O)O)=C(S[C@@H]3CN[C@H](CNS(N)(=O)=O)C3)[C@H](C)[C@H]12	0.121% [at 46 µM] (inactive)
CCCCCC1CCC(=O)O1 (stereo not given)	-0.0287% (inactive)
CCCCOC(=O)CC#N	-0.0094% [at 95.7 µM] (inactive)
[O-][n+]1ccc(Cl)cc1	-0.0281% [at 95.7 µM] (inactive)

SMILES	fluorescence, % of fluorescein control
CC/C=C\CCO	-0.0249% (inactive)
Nc1cccc2c(=O)[nH][nH]c(=O)c12	-0.0248% (inactive)
CC(=O)Nc1ccn(C2COC(COC(=O)c3ccccc3)O2)c(=O)n1 (stereo not given)	-0.131% [at 46 µM] (inactive)
C=C[Si](OCC)(OCC)OCC	0.0284% (inactive)
C/C(=C(\CCO)SS/C(CCO)=C(\C)N(C=O)Cc1cnc(C)nc1N)N(C=O)Cc1cnc(C)nc1N	-0.0162% [at 46 µM] (inactive)
Clc1nc2ccccc2nc1Cl	0.0654% [at 95.7 µM] (inactive)
CCCC1CCCC(=O)O1 (stereo not given)	-0.0595% (inactive)
CCCCCCCCCCCCCCCCCCCl	0.0105% [at 3.72 µM] (inactive)
CC(O)CN (stereo not given)	0.118% (inactive)
CC(=O)S[C@H](C(=O)N[C@H]1Cc2ccccc2[C@H]2CCC[C@@H](C(=O)O)N2C1=O)C(C)C	0.0272% (inactive)
Clc1ccccc1-c1nc(-c2ccncc2)no1	0.001% [at 46 µM] (inactive)
COc1cccc([C@H](O)C2CCN(CCc3ccc(F)cc3)CC2)c1OC	-0.0079% (inactive)
CCCN(C1CCN(C(=O)C2CCNCC2)CC1)[C@@H]1CCc2ccc(OC)cc2C1	-0.16% (inactive)
O=C(O)c1ccc2cc(O)ccc2c1	-0.0253% (inactive)
CCOC(OCC)OCC	-0.0448% (inactive)
Oc1ccc(Oc2ccccc2)cc1	-0.0053% (inactive)
CCc1ccc(C(=O)C(C)CN2CCCCC2)cc1 (stereo not given)	-0.0185% [at 46 µM] (inactive)
Sc1nc(S)nc(S)n1	-0.0482% [at 46 µM] (inactive)
CC(=O)Nc1cccc(N)c1	-0.264% [at 95.7 µM] (inactive)
Nc1ccc(C(=O)Oc2ccccc2)c(O)c1	0.035% [at 46 µM] (inactive)
